# Measured values from the supplement of paper PMC10849652.
# The full data set covers some 7,900 targets. This sample favours those with a hit. About 0.6% of all pairs of compound and target were hits. Values without a mark were called inactive.
# Compound: C/C(=N\NC(=O)C1=CC(=CC=C1)S(=O)(=O)N2CCOCC2)/C3=C(C=CC(=C3)Cl)O
# Test: log2 fold change, soluble protein after heating vs DMSO (PISA); higher = thermal stabilisation; K562 cells, 10 uM, 30 min; active = over 0.2 and 3.5 SD of the protein, either way, in both replicates (recomputed)
# Procedure, shortened: (§1)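 K562 cells at 2×10^6 cells/mL were given 10 μM compound for 30 min. Aliquots then went through 3 min of heating across 48°C-58°C, were pooled, and were extracted in PBS with 0.5% NP-40 at 4°C, and the supernatant after 21,000xg for 90 min was quantified by TMTpro 16plex LC-MS/MS with channel sums equalised. Thermal stability relative to control samples, from duplicates, is given as log2 fold change.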
# Sequence of UniProt Q01628 (Q01628 whole entry, looked up): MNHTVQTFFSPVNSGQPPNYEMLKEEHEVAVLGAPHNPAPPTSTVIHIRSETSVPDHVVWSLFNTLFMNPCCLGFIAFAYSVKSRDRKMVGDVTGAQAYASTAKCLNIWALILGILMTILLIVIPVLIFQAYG
# Sequence of UniProt Q9BUJ2 (Q9BUJ2 whole entry, looked up): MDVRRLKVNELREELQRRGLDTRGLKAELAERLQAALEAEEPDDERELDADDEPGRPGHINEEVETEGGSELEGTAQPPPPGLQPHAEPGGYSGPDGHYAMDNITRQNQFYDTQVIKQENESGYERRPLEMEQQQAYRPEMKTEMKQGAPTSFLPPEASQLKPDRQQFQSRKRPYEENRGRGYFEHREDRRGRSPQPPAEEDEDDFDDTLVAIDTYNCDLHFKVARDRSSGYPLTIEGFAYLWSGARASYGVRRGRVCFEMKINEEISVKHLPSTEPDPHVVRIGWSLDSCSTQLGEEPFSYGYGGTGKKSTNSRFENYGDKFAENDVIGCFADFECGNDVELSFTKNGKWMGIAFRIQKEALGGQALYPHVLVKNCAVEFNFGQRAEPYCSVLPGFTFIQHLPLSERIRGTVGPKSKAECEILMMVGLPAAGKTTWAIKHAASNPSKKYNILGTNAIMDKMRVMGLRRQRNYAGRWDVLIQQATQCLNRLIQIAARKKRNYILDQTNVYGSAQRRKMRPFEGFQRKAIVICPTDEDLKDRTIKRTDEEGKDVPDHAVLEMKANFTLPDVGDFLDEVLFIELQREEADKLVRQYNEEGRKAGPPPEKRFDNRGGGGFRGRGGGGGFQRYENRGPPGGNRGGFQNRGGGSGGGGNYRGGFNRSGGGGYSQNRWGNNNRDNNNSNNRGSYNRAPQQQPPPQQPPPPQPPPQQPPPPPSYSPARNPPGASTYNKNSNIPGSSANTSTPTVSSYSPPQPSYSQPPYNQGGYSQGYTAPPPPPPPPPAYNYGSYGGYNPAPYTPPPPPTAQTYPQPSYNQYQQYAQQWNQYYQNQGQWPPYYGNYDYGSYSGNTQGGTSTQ
# Sequence of UniProt Q10472 (Q10472 whole entry, looked up): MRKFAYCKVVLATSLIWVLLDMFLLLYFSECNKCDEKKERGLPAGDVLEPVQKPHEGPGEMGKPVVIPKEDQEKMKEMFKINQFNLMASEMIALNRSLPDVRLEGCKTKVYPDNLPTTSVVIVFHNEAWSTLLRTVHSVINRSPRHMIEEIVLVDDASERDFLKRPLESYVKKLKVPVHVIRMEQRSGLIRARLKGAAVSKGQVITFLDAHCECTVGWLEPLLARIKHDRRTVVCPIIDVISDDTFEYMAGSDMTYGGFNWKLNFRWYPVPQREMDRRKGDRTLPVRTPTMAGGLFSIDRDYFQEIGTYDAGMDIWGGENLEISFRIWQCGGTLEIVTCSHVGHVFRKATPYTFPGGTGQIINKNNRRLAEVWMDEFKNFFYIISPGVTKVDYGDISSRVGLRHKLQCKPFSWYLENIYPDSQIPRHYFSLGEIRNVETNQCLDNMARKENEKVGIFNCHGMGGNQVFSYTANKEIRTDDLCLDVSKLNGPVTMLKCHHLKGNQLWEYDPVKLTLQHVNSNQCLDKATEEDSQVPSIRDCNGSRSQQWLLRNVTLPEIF
# Sequence of UniProt Q53R41 (Q53R41 whole entry, looked up): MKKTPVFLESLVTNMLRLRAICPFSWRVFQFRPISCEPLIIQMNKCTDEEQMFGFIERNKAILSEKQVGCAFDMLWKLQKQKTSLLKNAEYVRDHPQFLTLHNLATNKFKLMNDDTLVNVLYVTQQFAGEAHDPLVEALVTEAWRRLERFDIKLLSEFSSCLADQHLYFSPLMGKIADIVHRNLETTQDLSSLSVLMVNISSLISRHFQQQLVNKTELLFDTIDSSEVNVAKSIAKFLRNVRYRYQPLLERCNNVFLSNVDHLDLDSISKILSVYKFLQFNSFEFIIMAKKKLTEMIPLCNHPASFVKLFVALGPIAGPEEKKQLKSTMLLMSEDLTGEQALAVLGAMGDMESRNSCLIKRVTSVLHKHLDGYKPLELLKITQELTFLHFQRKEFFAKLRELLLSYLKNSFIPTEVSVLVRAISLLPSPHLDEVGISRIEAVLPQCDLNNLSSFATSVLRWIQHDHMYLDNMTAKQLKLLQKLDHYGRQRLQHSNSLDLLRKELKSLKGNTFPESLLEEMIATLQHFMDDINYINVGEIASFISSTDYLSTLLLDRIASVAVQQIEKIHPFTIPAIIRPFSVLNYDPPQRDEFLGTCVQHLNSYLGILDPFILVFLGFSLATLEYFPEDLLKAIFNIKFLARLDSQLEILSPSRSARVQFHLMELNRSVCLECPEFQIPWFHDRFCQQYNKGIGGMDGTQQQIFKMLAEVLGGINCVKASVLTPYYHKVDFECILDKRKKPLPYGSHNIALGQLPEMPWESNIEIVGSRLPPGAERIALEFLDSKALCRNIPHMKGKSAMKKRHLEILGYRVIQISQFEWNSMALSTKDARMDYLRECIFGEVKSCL
# Sequence of UniProt Q7Z4V5 (Q7Z4V5 whole entry, looked up): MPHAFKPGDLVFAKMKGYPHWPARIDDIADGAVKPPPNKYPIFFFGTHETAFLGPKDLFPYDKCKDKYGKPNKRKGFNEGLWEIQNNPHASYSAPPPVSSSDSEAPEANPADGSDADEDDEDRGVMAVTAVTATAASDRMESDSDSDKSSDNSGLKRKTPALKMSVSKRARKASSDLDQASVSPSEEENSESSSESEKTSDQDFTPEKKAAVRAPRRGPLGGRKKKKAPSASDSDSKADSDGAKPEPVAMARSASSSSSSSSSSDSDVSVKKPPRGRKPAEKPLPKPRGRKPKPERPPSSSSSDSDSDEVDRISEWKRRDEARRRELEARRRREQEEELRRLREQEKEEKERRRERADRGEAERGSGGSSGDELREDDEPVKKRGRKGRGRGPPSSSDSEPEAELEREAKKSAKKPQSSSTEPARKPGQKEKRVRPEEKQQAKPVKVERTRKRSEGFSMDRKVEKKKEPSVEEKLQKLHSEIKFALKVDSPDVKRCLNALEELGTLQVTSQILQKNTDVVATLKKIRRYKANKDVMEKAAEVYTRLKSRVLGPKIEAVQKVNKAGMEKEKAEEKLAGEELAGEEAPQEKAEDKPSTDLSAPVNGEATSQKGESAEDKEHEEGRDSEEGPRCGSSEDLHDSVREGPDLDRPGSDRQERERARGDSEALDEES
# Sequence of UniProt O60725 (O60725 whole entry, looked up): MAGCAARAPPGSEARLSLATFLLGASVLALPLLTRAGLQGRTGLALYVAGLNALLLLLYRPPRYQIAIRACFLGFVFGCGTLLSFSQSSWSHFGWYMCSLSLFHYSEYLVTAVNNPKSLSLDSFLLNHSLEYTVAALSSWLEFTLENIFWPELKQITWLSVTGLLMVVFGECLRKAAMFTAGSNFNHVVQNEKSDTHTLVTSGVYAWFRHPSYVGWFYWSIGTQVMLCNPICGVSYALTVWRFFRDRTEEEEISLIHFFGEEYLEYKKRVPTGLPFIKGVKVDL
# Sequence of UniProt Q9P2H3 (Q9P2H3 whole entry, looked up): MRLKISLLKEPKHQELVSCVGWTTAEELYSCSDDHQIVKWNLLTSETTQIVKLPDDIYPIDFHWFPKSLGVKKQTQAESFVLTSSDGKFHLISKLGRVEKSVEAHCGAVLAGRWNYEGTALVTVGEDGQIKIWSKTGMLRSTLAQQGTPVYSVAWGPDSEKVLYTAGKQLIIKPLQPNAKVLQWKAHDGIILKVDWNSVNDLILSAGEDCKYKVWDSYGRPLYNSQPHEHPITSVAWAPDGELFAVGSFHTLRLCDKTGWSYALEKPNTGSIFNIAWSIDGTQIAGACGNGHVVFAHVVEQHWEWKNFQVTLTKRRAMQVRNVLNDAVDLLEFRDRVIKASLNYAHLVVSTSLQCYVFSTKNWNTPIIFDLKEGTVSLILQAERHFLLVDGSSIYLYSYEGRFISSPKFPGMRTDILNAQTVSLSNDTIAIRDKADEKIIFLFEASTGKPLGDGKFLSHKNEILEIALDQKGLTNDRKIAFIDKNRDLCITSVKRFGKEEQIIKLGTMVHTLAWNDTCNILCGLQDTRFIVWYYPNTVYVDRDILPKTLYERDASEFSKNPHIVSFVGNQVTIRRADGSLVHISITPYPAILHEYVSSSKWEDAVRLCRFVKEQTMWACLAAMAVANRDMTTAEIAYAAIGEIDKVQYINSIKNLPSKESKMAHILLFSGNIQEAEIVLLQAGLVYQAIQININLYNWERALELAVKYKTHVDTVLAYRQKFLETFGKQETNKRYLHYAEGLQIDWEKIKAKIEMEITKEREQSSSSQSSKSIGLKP
# Sequence of UniProt P16278 (P16278 whole entry, looked up): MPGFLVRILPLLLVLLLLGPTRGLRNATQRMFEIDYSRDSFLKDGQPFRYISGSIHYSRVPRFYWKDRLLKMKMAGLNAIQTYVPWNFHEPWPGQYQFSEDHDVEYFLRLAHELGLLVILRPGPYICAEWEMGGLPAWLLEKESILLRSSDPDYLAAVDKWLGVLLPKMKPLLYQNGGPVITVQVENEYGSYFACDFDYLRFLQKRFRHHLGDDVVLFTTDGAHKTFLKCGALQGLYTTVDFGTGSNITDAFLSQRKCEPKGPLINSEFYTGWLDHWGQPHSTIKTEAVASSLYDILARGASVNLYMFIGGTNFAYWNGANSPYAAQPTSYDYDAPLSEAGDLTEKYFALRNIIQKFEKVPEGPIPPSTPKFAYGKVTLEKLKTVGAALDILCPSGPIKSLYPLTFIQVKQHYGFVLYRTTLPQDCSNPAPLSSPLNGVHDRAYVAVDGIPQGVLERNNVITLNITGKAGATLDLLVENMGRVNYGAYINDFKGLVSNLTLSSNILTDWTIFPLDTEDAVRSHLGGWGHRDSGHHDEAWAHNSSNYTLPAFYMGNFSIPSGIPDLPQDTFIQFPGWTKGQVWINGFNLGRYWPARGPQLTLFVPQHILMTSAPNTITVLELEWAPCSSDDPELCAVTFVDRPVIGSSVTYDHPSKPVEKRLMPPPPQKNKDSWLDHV
# Sequence of UniProt Q03013 (Q03013 whole entry, looked up): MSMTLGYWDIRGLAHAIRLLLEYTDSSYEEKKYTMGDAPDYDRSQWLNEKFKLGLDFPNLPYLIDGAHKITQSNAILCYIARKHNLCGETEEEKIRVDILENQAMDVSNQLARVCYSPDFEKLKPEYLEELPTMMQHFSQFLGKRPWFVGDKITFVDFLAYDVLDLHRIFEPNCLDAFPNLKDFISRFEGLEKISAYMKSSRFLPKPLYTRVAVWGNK
row,Target,log2 fold change
1,GBF1 (UniProt Q92538),0.077
2,GABARAPL1 isoform 2 (UniProt Q9H0R8),-0.012
3,GPX4 (UniProt P36969),0.035
4,HIP1 (UniProt O00291),0.033
5,HNRNPUL1 (UniProt Q9BUJ2),-0.009
6,HIKESHI (UniProt Q53FT3),0.1
7,FEN1 (UniProt P39748),0.098
8,GLCCI1 (UniProt Q86VQ1),-0.101
9,GID4 (UniProt Q8IVV7),0.017
10,GTF2E2 (UniProt P29084),0.137
11,FUT8 (UniProt Q9BYC5),0.019
12,HDHD2 (UniProt Q9H0R4),0
13,HTATIP2 isoform 3 (UniProt Q9BUP3),0.112
14,GTPBP6 (UniProt O43824),-0.017
15,FASTKD1 (UniProt Q53R41),0.219
16,GLB1 (UniProt P16278),0.038
17,IFITM3 (UniProt Q01628),-0.031
18,GDE1 (UniProt Q9NZC3),0.065

row,Target,log2 fold change
1,GLS isoform 3 (UniProt O94925),0.156
2,H2AFX (UniProt P16104),-0.243
3,GLUD2 (UniProt P49448),-0.028
4,HSD17B12 (UniProt Q53GQ0),0.067
5,HK2 (UniProt P52789),0.037
6,GYS1 (UniProt P13807),-0.104
7,FARS2 (UniProt O95363),0.081
8,HDGFL2 (UniProt Q7Z4V5),0.001
9,GSTM4 (UniProt Q03013),-0.029
10,ICMT (UniProt O60725),-0.081
11,ICAM1 (UniProt P05362),0.008
12,HIST2H3A (UniProt Q71DI3),-0.114
13,IFT80 isoform 3 (UniProt Q9P2H3),0.071
14,GALNT1 (UniProt Q10472),-0.014
15,GLRX3 (UniProt O76003),0.024
16,GLUD1 (UniProt P00367),-0.009
17,HOMER1 (UniProt Q86YM7),-0.015

# Compound: C1=CC(=C(C=C1Cl)C2=NC3=NC=CN=C3C(=N2)NC4=CC=NC=C4)F
# Test: as above
# Procedure, shortened: as §1
row,Target,log2 fold change
1,GBF1 (UniProt Q92538),-0.049
2,GABARAPL1 isoform 2 (UniProt Q9H0R8),-0.023
3,GPX4 (UniProt P36969),-0.012
4,HIP1 (UniProt O00291),0.046
5,HNRNPUL1 (UniProt Q9BUJ2),0.018
6,HIKESHI (UniProt Q53FT3),0.017
7,FEN1 (UniProt P39748),0.091
8,GLCCI1 (UniProt Q86VQ1),-0.058
9,GID4 (UniProt Q8IVV7),0.005
10,GTF2E2 (UniProt P29084),0.048
11,FUT8 (UniProt Q9BYC5),-0.07
12,HDHD2 (UniProt Q9H0R4),0.133
13,HTATIP2 isoform 3 (UniProt Q9BUP3),0.016
14,GTPBP6 (UniProt O43824),-0.137
15,FASTKD1 (UniProt Q53R41),0.142
16,GLB1 (UniProt P16278),0
17,IFITM3 (UniProt Q01628),-0.471 (active)
18,GDE1 (UniProt Q9NZC3),0.055

row,Target,log2 fold change
1,GLS isoform 3 (UniProt O94925),-0.041
2,H2AFX (UniProt P16104),-0.54
3,GLUD2 (UniProt P49448),0.028
4,HSD17B12 (UniProt Q53GQ0),0.02
5,HK2 (UniProt P52789),0.051
6,GYS1 (UniProt P13807),-0.345
7,FARS2 (UniProt O95363),-0.046
8,HDGFL2 (UniProt Q7Z4V5),0.042
9,GSTM4 (UniProt Q03013),0.217
10,ICMT (UniProt O60725),0.015
11,ICAM1 (UniProt P05362),0.015
12,HIST2H3A (UniProt Q71DI3),-0.305
13,IFT80 isoform 3 (UniProt Q9P2H3),-0.04
14,GALNT1 (UniProt Q10472),-0.069
15,GLRX3 (UniProt O76003),0.052
16,GLUD1 (UniProt P00367),0.051
17,HOMER1 (UniProt Q86YM7),-0.05
